Results with a measured potency or affinity are listed apart. Values without a mark were called inactive.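 Rule for the calls: active = every repeat run showing a signal drop whose fitted half-maximal concentration is at most twice the top tested concentration; inconclusive = repeat runs disagree, or flat partial drop, or poor fit; inactive = the rest.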

A short description of this assay: HEK293T cytotoxicity, dose response, cytotoxicity control for miR-122 modulator project, cell-based, activator set, cherry-pick (AID 720690).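 Note: 0% = neutral control wells and -100% = MG132 cytotoxic control wells.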 As to conditions: HEK293T viability, CellTiter-Glo luminescence, 48 h; series mostly up to 26 µM; activity change, negative = cytotoxicity: at the top concentration. (ATP-based viability assays read luminescence as a measure of living cells.)
Regarding `COCC(=O)N1[C@@H](CO)[C@@H]2c3ccccc3N(C(=O)C3CC3)C[C@@H]21`, the “activity change, negative = cytotoxicity” value was 0.653%.

Regarding `CCCNC(=O)C[C@H]1CC[C@H]2[C@H](COc3ccc(NC(=O)c4ccc(C(F)(F)F)cc4)cc3C(=O)N2C)O1`, the “activity change, negative = cytotoxicity” value is -13.1% [at 23.5 µM].

For `COc1ccc(CN2CCN(Cc3cccn3-c3ncccn3)CC2CCO)c(C)c1C` (centres undefined), the “activity change, negative = cytotoxicity” value was 5.96%.

On to `CNC(=O)C[C@H]1CC[C@H]2[C@@H](COc3ccc(NC(=O)c4cccc(OC)c4)cc3C(=O)N2C)O1`, for which the “activity change, negative = cytotoxicity” value is -3.39%.

`CNC(=O)c1nc(C)n(-c2cc(Cl)cc(Cl)c2)n1`: the “activity change, negative = cytotoxicity” value was 17.7%.

On to `Cc1ccc(-c2ccc3c(c2)O[C@H](CN(C)C(=O)CC2CC2)[C@H](C)CN([C@H](C)CO)S3(=O)=O)cc1`, for which the “activity change, negative = cytotoxicity” value was -25.1%.

`O=c1c2cc(N3CCOCC3)ccc2[nH]c(=S)n1CCCN1CCCC1`: the “activity change, negative = cytotoxicity” value was 30.1%.

In the case of `Cc1nn(C)cc1NC(=O)C[C@@H]1CC[C@@H]2[C@H](COc3ccc(NC(=O)Nc4cccc(Cl)c4)cc3C(=O)N2C)O1`, the “activity change, negative = cytotoxicity” value was 5.79%.

With `CCNC(=O)C[C@@H]1CC[C@H]2[C@@H](COc3ccc(NC(=O)Nc4ccc(F)cc4)cc3C(=O)N2C)O1`, the “activity change, negative = cytotoxicity” value was -8.16%.

In the case of `COCC(=O)N(C[C@H]1[C@H](c2ccccc2)[C@H](CO)N1C(=O)NC(C)C)C(C)C`, the “activity change, negative = cytotoxicity” value is -14.9% [at 23.5 µM].

Turning to `C=CCc1ccccc1OCC(O)CN1CCN(CCN2C(=O)c3cccc4cccc(c34)C2=O)CC1` (centres undefined), the “activity change, negative = cytotoxicity” value is 2.13%.

Turning to `CCCNC(=O)C[C@@H]1CC[C@@H]2[C@@H](COc3ccc(NC(=O)c4ccc(C(F)(F)F)cc4)cc3C(=O)N2C)O1`, the “activity change, negative = cytotoxicity” value was -6.55%.

For the molecule `C[C@@H]1CN([C@H](C)CO)S(=O)(=O)c2ccc(C#CC3(O)CCCC3)cc2O[C@@H]1CN(C)C(=O)c1cccnc1`, the “activity change, negative = cytotoxicity” value was -4.02%.

Regarding `O=C(Nc1ccccc1N1CCN(C(=O)c2ccc(Cl)cc2)CC1)c1cccnc1`, the “activity change, negative = cytotoxicity” value is -3.86%.

As to `CO[C@@H]1CN(C)C(=O)c2ccc(NC(=O)c3nc4ccccc4s3)cc2OC[C@H](C)N(Cc2cccnc2)C[C@H]1C`, the “activity change, negative = cytotoxicity” value is -2.46%.

Take `COC(=O)C[C@H]1CC[C@H]2[C@H](COc3ccc(NC(=O)c4cccc(F)c4)cc3C(=O)N2C)O1`: the “activity change, negative = cytotoxicity” value is -6.8%.

`CNC(=O)C[C@@H]1CC[C@@H]2[C@@H](COc3ccc(NC(=O)c4cccc(OC)c4)cc3C(=O)N2C)O1`: the “activity change, negative = cytotoxicity” value is 16.2%.

In the case of `COCC(=O)N(C)C[C@H]1Oc2cc(-c3ccccc3F)ccc2S(=O)(=O)N([C@@H](C)CO)C[C@@H]1C`, the “activity change, negative = cytotoxicity” value was -13.7%.

Turning to `C[C@@H]1CN([C@H](C)CO)S(=O)(=O)c2ccc(C3=CCCC3)cc2O[C@@H]1CN(C)C(=O)Cc1ccncc1`, the “activity change, negative = cytotoxicity” value is -10.5%.

For `CCOc1ccc(C(CCc2ccccc2)NC(=O)c2ccccc2F)cc1OCC` (centres undefined), the “activity change, negative = cytotoxicity” value was -5.85%.

Turning to `CCNC(=O)CCC(=O)Nc1cc(Cl)ccc1C`, the “activity change, negative = cytotoxicity” value is -23.3%.

Regarding `COc1cccc(-c2ccc3c(c2)O[C@H](CN(C)C(=O)C2CCOCC2)[C@H](C)CN([C@@H](C)CO)S3(=O)=O)c1`, the “activity change, negative = cytotoxicity” value is -9.25%.

As for `Cc1nn(C)cc1NC(=O)C[C@@H]1CC[C@@H]2[C@@H](COc3ccc(NC(=O)Nc4cccc(Cl)c4)cc3C(=O)N2C)O1`, the “activity change, negative = cytotoxicity” value is -5.53%.

As for `Cc1cc(C(=O)Nc2ccc3c(c2)C(=O)N(C)[C@@H]2CC[C@@H](CC(=O)N[C@H](C)c4ccccc4)O[C@H]2CO3)no1`, the “activity change, negative = cytotoxicity” value was 11.4%.

Take `CO[C@H]1CN(C)C(=O)c2ccc(NS(C)(=O)=O)cc2OC[C@H](C)N(C(=O)CN(C)C)C[C@H]1C`: the “activity change, negative = cytotoxicity” value is -3.42%.

With `COCC(=O)N(C[C@@H]1[C@@H](c2ccccc2)[C@H](CO)N1C(=O)NC(C)C)C(C)C`, the “activity change, negative = cytotoxicity” value was 2.09%.

`COC(=O)C[C@@H]1CC[C@@H]2[C@@H](COc3ccc(NC(=O)c4cscn4)cc3C(=O)N2C)O1`: the “activity change, negative = cytotoxicity” value is 2.84%.

Consider `O=C(Nc1ccc(F)cc1)N1C[C@H]2[C@@H](c3ccccc31)[C@H](CO)N2C(=O)c1ccncc1`, for which the “activity change, negative = cytotoxicity” value is -3.65%.

Take `CN1C(=O)c2cc(NC(=O)c3cccc(F)c3)ccc2OC[C@@H]2O[C@H](CC(=O)O)CC[C@@H]21`: the “activity change, negative = cytotoxicity” value is -7.57% [at 23.5 µM].

As for `CN1C(=O)c2cc(NC(=O)Nc3cccc(Cl)c3)ccc2OC[C@H]2O[C@H](CC(=O)NCCc3ccncc3)CC[C@H]21`, the “activity change, negative = cytotoxicity” value was -1.57%.

Consider `CN1C(=O)c2cc(NC(=O)c3cccs3)ccc2OC[C@@H]2O[C@@H](CC(=O)NCCN3CCCCC3)CC[C@H]21`, for which the “activity change, negative = cytotoxicity” value was 1.91%.

As to `Nc1nc(Cl)nc2c1ncn2[C@H]1C[C@H](O)[C@@H](CO)O1`, the “activity change, negative = cytotoxicity” value was -34.9%.

In the case of `Cn1c(NC(=O)c2ccco2)c(-c2ccccc2Cl)c(=O)c2ccccc21`, the “activity change, negative = cytotoxicity” value is -9.64%.

Take `CN1C(=O)c2cc(NC(=O)Cc3ccccc3)ccc2OC[C@@H]2O[C@@H](CC(=O)O)CC[C@H]21`: the “activity change, negative = cytotoxicity” value was -1.92% [at 23.5 µM].

As for `COc1cccc(S(=O)(=O)N(C)C[C@@H]2Oc3cc(C4=CCCC4)ccc3S(=O)(=O)N([C@H](C)CO)C[C@@H]2C)c1`, the “activity change, negative = cytotoxicity” value is -35.5%.

On to `COc1cccc(OCc2cc(/C=N/Nc3ccc(C(=O)O)cc3)ccc2OC)c1`, for which the “activity change, negative = cytotoxicity” value is -1.78%.

`COc1cccc(NC(=O)Nc2ccc3c(c2)C(=O)N(C)C[C@@H](OC)[C@@H](C)CN[C@H](C)CO3)c1`: the “activity change, negative = cytotoxicity” value was -1.4% [at 23.5 µM].

Turning to `CC(C)C(=O)Nc1ccc2c(c1)C(=O)N(C)[C@@H]1CC[C@H](CC(=O)NCC3CC3)O[C@H]1CO2`, the “activity change, negative = cytotoxicity” value is 9.2% [at 23.5 µM].

Turning to `COC(=O)C[C@H]1CC[C@H]2[C@H](COc3ccc(NC(=O)c4cscn4)cc3C(=O)N2C)O1`, the “activity change, negative = cytotoxicity” value is -12.2%.

The values are drawn from PubChem BioAssay AID720690 (Broad Institute, 2013).
